NALP3 yeast inh: inhibitors of NALP3 inflammasome in yeast; actives 0.39% (n = 330,000); Yeast reconstituted NLRP3/ASC/caspase-1, beta-gal luminescence, 24 h; inhibition, % at 10 µM; AID 2825;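 active means inhibition of 50% or more; inactive means inhibition below 50%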;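 further: plate controls were induced DMSO wells for no effect and uninduced yeast grown without galactose for full effect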
PolyA inhibitor: inhibitors of polyadenylation in S. cerevisiae | S. cerevisiae SKY197-pL101 polyadenylation reporter, beta-gal luminescence; efflux-impaired pdr1/pdr3 knockout yeast; score 100 = 6 SD above DMSO | activity score, % at 12 µM | actives 0.02% (n = 300,000) | AID 1875;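 active means lowest replicate activity score at least 50, where 100 means six control SD above control mean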;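 further: yeast exposed to compound for 9 h at 30 °C; higher score means more reporter readthrough which indicates perturbed polyadenylation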
SUMO Mot1 rescue: inhibitors of SUMOylation pathway: yeast Mot1-301 growth rescue. actives 1% (n = 320,000). S. cerevisiae Mot1-301 growth rescue, ATP luminescence, 38.5C; percent above DMSO median, 100 means doubled. AID 2716. growth rescue, % at 18.8 µM;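 active means every valid replicate shows activation above 250% relative to neutral control wells; inactive means the rest, any valid replicate at or below 250%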;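 further: OY570 slx delta 5 strain wells were the positive control but not used for scaling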
NALP1 yeast inh: blocks the NALP1 inflammasome reconstituted in yeast. S. cerevisiae NALP1/ASC/caspase-1 growth, X-gal OD620, 72 h. actives 0.61% (n = 280,000). inhibition, % at 10 µM; in the data active means inhibition mostly above about 24%, no sharp cut-off; inactive means mostly below about 32%
NALP3 confirm: confirmation of NALP3 inhibitors in yeast; shares compounds with NALP3 yeast inh; AID 435006; yeast expressing human NALP3, luminescence; actives 81% (n = 1,300); inhibition, % at 10 µM; in the data active means inhibition above about 48%
Casp1-ASC yeast: active in yeast caspase-1-ASC counter-screen for NALP3 inhibitors; shares compounds with NALP3 yeast inh; yeast expressing Caspase-1-ASC, luminescence counter screen; inhibition, % at 10 µM; actives 66% (n = 1,000); AID 488784
NALP3 retest: yeast NALP3 inhibition, confirmed on retest; yeast expressing human NALP3, luminescence read-out; inhibition, % at 10 µM; shares compounds with NALP3 yeast inh; actives 53% (n = 1,000)
The depositor's hits bear a star; ? = inconclusive; . = not tested or not shown; ! = a repeat was not active. Most compounds without a hit are left out; they make up all but 1.8% or so of the library. Unless noted, no stated cut-off is given here; in the data, active means inhibition above about 50%; inactive means the rest.

SMILES	NALP3 yeast inh	PolyA inhibitor	SUMO Mot1 rescue	NALP1 yeast inh	NALP3 confirm	Casp1-ASC yeast	NALP3 retest
O=C(NC1CC1)c1ccc(-c2nc3ccccc3s2)s1	60*	1	2	-5	55*	52*	48
O=C(Nc1cccc(S(=O)(=O)N2CCCCC2)c1)c1ccc2ccccc2n1	-104	-16	-8	-16	-58	.	.
CCCCCCCCn1c2c(c(=N)c3ccccc31)CCC2	58*	-19	.	6	73*	22	62*
O=C(NC1CCCCC1)C(c1cccs1)N(C(=O)c1ccccn1)c1ccccc1 (stereo unspecified)	-6	-16	1	11	.	.	.
O=S1(=O)C[C@H]2NC(=S)N(c3ccccc3)[C@H]2C1	-3	3	-9	12	.	.	.
Oc1ccc(/C=N/Nc2ccnc3cc(Cl)ccc23)c(O)c1	20	-9	-21	.	.	.	.
Cc1ccc(C(=O)c2cc([N+](=O)[O-])ccc2N2CCOCC2)cc1C	-11	-9	-21	23	.	.	.
CCOc1cc(C2Nc3ccccc3C(=O)N2c2ccccc2)c(Br)cc1OCC(=O)O (stereo unspecified)	-100	-1	1	-15	-31	.	.
O=C(NCc1cccs1)c1ccc(CS(=O)(=O)c2ccc(Cl)cc2)o1	-1	11	-16	5	.	.	.
Cn1nc(-c2ccc(Cl)cc2)nc2c(=O)n(C)c(=O)nc1-2	96*	-69	104	48*	99*	99*	99*
O=C(c1ccccc1[N+](=O)[O-])N1N=C(c2ccccc2)CC1(O)C(F)(F)F (stereo unspecified)	15	0	58	-11	.	.	.
O=C(NCCc1ccc(F)cc1)c1cccs1	8	-5	1	-1	.	.	.
COc1ccc(Nc2nc(-c3ccccc3)c3ccccc3n2)cc1	24	-8	5	34	.	.	.
CCOC(=O)C1=C(CSc2nc3c(cc2C#N)CN(C)CC3)OC(N)=C(C#N)C1c1ccccc1 (stereo unspecified)	20	-10	-8	-13	.	.	.
Cc1cc2ccccn2c1C(=O)c1ccccc1F	51*	-6	-15	18	61*	49	41
Cc1cc(Cl)ccc1N=c1ssnc1Cl	16	4	128	34	.	.	.
CC1CCN(S(=O)(=O)c2cccc(-c3cn4cc(Cl)ccc4n3)c2)CC1	64*	-21	17	2	75*	38	33
CC1=NN(C(N)=S)C(=O)C1N=Nc1ccccc1C (stereo unspecified)	29	-6	-17	6	.	.	.
COc1ccccc1-c1noc2ncnc(Nc3cccc(C)c3)c12	64*	-6	-21	14	71*	60*	40
O=C(O)c1cc(S(=O)(=O)N2CCCCCC2)ccc1Cl	14	?	55	4	.	.	.
O=C(c1cccs1)N1CCN(c2ccc([N+](=O)[O-])cc2F)CC1	18	-8	-3	6	.	.	.
CCOC(=O)c1c(C)c(C(=O)NCCN2CCOCC2)c(C)n1CC	-8	-6	-5	14	.	.	.
O=C(Nc1ccc([N+](=O)[O-])cc1)Nc1ccc(Cl)cc1F	76*	-8	13	24	49*	27	20
CC1Oc2ccccc2N(Cc2ccccc2Cl)C1=O (stereo unspecified)	-144	-23	-2	6	6	.	.
Cc1c(/C(Cc2ccccc2)=N/O)c2ccccc2n1C	56*	-2	.	22	61*	51*	53*
SMILES	NALP3 yeast inh	PolyA inhibitor	SUMO Mot1 rescue	NALP1 yeast inh	NALP3 confirm	Casp1-ASC yeast	NALP3 retest
CCOc1ccccc1N(CC(=O)NCC1CCCO1)C(=O)CCC(=O)Nc1cc(C)on1 (stereo unspecified)	10	-3	-20	12	.	.	.
O=C(NCc1ccco1)C1CC(c2ccccc2C(F)(F)F)=NO1 (stereo unspecified)	2	-6	-21	-9	.	.	.
CCc1ccc(N=Nc2ccc(O)c3[nH]cnc23)cc1	51*	.	1	.	43	24	34
COc1ccc(NC(=O)C(Cc2ccccc2)n2cccc2)c(OC)c1 (stereo unspecified)	12	-5	-13	.	.	.	.
O=c1c2ccccc2ncn1-c1cccc(Cl)c1	13	7	6	1	.	.	.
CN(C)/N=C/c1ccc(Sc2ccc([N+](=O)[O-])cc2[N+](=O)[O-])o1	54*	-13	-25	27	46	.	.
Cc1ccc(C(=O)CSc2ncnc3ccccc23)o1	54*	.	8	19	69*	73*	58*
Cc1[nH]nc(Nc2ccc(Br)cc2)c1[N+](=O)[O-]	52*	-3	35	4	46	.	.
O=C(Cc1ccc(Br)cc1)NCCc1ccc(Cl)cc1Cl	21	-8	4	43	.	.	.
COc1ccc(C(=O)NNC(=S)NC(=O)c2ccc(Cl)cc2)cc1	54*	-8	4	.	58*	60*	58*
Cc1ccccc1-n1c(Cn2c(=O)sc3ccccc32)nnc1SCC(=O)N1CCCC1	6	-8	-18	32	.	.	.
CCCCCCCCCn1c2c(c(=N)c3c1CCC3)CCCC2	68*	-14	.	29	85*	54*	70*
O=C(Nc1cccc2nsnc12)c1cccs1	70*!	12	57	9	89*	78*	61*
CCOc1ccc(C(=O)NCCc2cnc[nH]2)cc1OCC	9	-6	3	14	.	.	.
O=C(COC(=O)/C=C/c1ccco1)NC1CCCCC1	14	.	-10	.	.	.	.
O=C(Nc1ncc([N+](=O)[O-])s1)c1cccs1	20	12	-5	7	.	.	.
Cc1ccc(C)c(NC(=S)NCCN2CCOCC2)c1	7	18	4	.	.	.	.
O=C(Nc1cc(Cl)ccc1-n1cncn1)c1ccc([N+](=O)[O-])s1	82*	-4	3	45*	91*	.	.
O=C(Nc1nnc(-c2ccco2)s1)C1CCCCC1	58*	3	7	27	42	37	36
Cc1ccc2cc3cc(C(=O)NCCCN4CCCC4)oc3nc2c1	5	10	11	26	.	.	.
Cn1c(=O)c(C(=O)NNC(=O)c2ccccc2Br)c(O)c2ccccc21	59*	9	4	6	84*	53*	65*
O=C1CC(c2ccccc2)c2c(O)cc(O)cc2O1 (stereo unspecified)	0	4	136	18	.	.	.
CCc1ccc(NC(=O)c2nc(S(=O)(=O)Cc3ccccc3)ncc2Cl)cc1	60*	-84	171	12	73*	54*	66*
CC(C)Oc1ccc(C(=O)/C=C2/C(=O)Nc3ccccc32)cc1	65*	-16	190	-47	76*	86*	64*
CCC(OCC(O)CN1CCCCC1)c1ccccc1 (stereo unspecified)	12	-13	15	12	.	.	.
COc1ccc(S(=O)(=O)N(CC(=O)NCc2ccccn2)c2ccc(Cl)cc2)cc1	8	-1	24	-21	.	.	.
CCSc1nnc(NC(=O)C2CCCCC2)s1	61*	-2	-9	13	79*	67*	61*

Bioassay records from PubChem BioAssay.
